BCLXL inh: inhibitors of human Bcl-xL; Q07817; GST-Bcl-xL / FITC-Bim BH3 peptide fluorescence polarization; inhibition, % at 10.9 µM; 320,000 tested, 0.7% active;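 active = inhibition above the mean of all tested compounds plus 3 SD, cutoff set per campaign, cut at about 30% in these data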;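 also: inhibitors lower millipolarization by displacing the labeled peptide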
Target sequence (Q07817 whole entry, looked up): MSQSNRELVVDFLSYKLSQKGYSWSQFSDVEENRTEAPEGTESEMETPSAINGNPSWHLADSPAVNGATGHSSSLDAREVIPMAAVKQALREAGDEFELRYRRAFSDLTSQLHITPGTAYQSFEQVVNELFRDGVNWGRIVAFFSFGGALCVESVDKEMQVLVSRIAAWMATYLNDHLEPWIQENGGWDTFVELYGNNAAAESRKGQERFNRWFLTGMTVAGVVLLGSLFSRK
GLD-1 TGE inh: GLD-1-TGE RNA interaction inhibition (C. elegans); 320,000 tested, 0.44% active; AID 2280; purified GLD-1 + fluorescein TGE RNA, fluorescence polarization; Q17339; inhibition, % at 5.96 µM;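 active = percent inhibition above a per-plate cutoff, the plate mean of test compounds plus 3 SD, cut at about 30% in these data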
Mcl1-Noxa inh: Mcl-1/Noxa interaction inhibition; Q07820; TR-FRET Mcl-1/Noxa peptide binding, 2 h; 220,000 tested, 1.5% active; inhibition, % at 21.7 µM; AID 1022;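 active = compounds that cut the protein-peptide binding signal by more than 50% relative to plate controls in a single-dose test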;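 also: His-tagged Mcl-1 with rhodamine Noxa BH3 peptide and terbium anti-His antibody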
Mcl1 Bid PPI: Mcl-1/Bid interaction inhibition | Q07820 | 220,000 tested, 0.97% active | inhibition, % at 21.7 µM | TR-FRET Mcl-1/Bid-Dy647 peptide binding, 1536-well;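 active = compounds that cut the binding signal by more than half at the single screening dose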;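 also: His-tagged Mcl-1 with europium anti-His antibody binding Bid BH3 peptide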
Mcl-1 Bim block: human Bim-Mcl-1 interaction inhibition; inhibition, % at 10 µM; 190,000 tested, 0.1% active; Bead-based flow cytometry, Bim peptide-Mcl-1 binding; in the data active = inhibition above about 40%
MCL1 BIM primary: MCL1-BIM-BH3 interaction inhibition (human); Q07820; GST-MCL1 / FITC-Bim-BH3 fluorescence polarization; inhibition, % at 10.9 µM; 320,000 tested, 0.68% active; AID 2057;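 active = inhibition above the mean inhibition of all tested compounds plus 3 SD, set per campaign, cut at about 40% in these data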;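 also: higher means more loss of mP so more displacement of Bim peptide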
A number is an active result; i = inactive; nt = no result given. In the library only some 2.3% were active in any assay of this set; here they are far more common.

SMILES	BCLXL inh	GLD-1 TGE inh	Mcl1-Noxa inh	Mcl1 Bid PPI	Mcl-1 Bim block	MCL1 BIM primary
CC12CCC(=O)C=C1CCC1C2C(O)CC2(C)C1CCC2(O)C(=O)CO (stereo unspecified)	i	i	nt	nt	nt	i
CSc1ccc(NC(=O)NCCCN2CCN(c3ccccc3F)CC2)cc1	i	i	58	i	i	i
CCOC(=O)c1sc2nc3c(SCCC#N)cc(C(=O)c4cc(F)ccc4O)cn3c(=O)c2c1C	i	i	i	i	i	i
COc1cc(/C=C/C(=O)c2ccc(NS(=O)(=O)c3ccc(C)cc3)cc2)cc(OC)c1O	i	i	56	i	i	i
C[C@@H]1CN([C@H](C)CO)C(=O)Cc2cc(NC(=O)Cn3cnnn3)ccc2O[C@@H]1CN(C)Cc1ccc(Cl)c(Cl)c1	nt	i	nt	nt	nt	nt
Cc1c(C=O)c(Cl)n(C)c(=O)c1C#N	37	i	55	i	i	i
CCOC(=O)c1ccc(NC(=O)Cn2ncc(Cl)c(Cl)c2=O)cc1	i	i	81	i	i	i
Nc1cc(S(=O)(=O)N2CCOCC2)ccc1N1CCCCC1	nt	i	nt	nt	nt	nt
NS(=O)(=O)c1cc(C(=O)N=Nc2c(O)[nH]c3ccccc23)ccc1Cl	i	i	51.0	i	nt	i
COc1ccc(C(=O)Nc2nc3cc(OC)c(OC)cc3c(=O)[nH]2)cc1	i	i	i	99	i	i
CCOc1cccc(C(=O)Nc2ccc(N(CC)CC)cc2)c1	i	i	65	i	i	i
C=C(C)C(=O)N1CC2(CC(c3cccc(NC(=O)/C=C\C=C/C)c3)=NO2)C[C@H]1C(N)=O (stereo partly specified)	i	i	i	i	nt	i
Cc1cccc2cc(/C=N/NC(=O)c3ccccc3O)c(Cl)nc12	i	i	83.4	i	i	i
CC(=O)c1ccc(N=C2NC(=O)C(CO)(CO)S2)cc1	i	i	nt	nt	nt	i
O=C(NCCc1ccccc1F)C1CCCN1S(=O)(=O)c1ccc2ccccc2c1 (stereo unspecified)	40	i	i	i	i	i
O=C(CSc1nnc(-c2ccccc2F)n1C1CC1)NCc1ccco1	i	i	nt	nt	nt	i
CCC(=O)Nc1ccc2c(c1)nc1n2CCN(C2CCCCC2)C1	i	i	i	i	i	i
COc1cccc(NC(=O)C(=O)N/N=C/c2cc(C)n(-c3ccc(Cl)c(Cl)c3)c2C)c1	i	i	i	92.8	i	i
CCCN1C(=O)/C(=C\c2nc3ccccc3c(=O)[nH]2)c2ccccc21	nt	nt	i	51	i	nt
Cc1occc1C(=O)Nc1ccc([N+](=O)[O-])cc1Br	i	i	nt	nt	nt	i
CCOC(=O)C1=C(COC(=O)C2CC(=O)N(c3ccc(C)cc3)C2)NC(=O)NC1C (stereo unspecified)	i	i	nt	nt	nt	i
C#Cc1ccc([C@@H]2C=C(C(=O)O)O[C@H](OCC)[C@H]2CCCO)cc1	i	i	nt	nt	nt	i
COc1ccc(C(c2nnnn2C(C)(C)C)N2CCN(c3nc4ccccc4s3)CC2)cc1 (stereo unspecified)	nt	nt	i	i	i	nt
C=CC[C@H](CC(=O)N(CCO)Cc1ccccc1)C(=O)N[C@H](COC(=O)[C@@H](CC=C)Cc1ccc(F)cc1)Cc1ccccc1	nt	i	nt	nt	nt	nt
COc1ccc(/C=N/Nc2nc(-c3ccc(C)cc3)c(NC(C)=O)s2)cc1OC	i	i	56.8	i	nt	i
SMILES	BCLXL inh	GLD-1 TGE inh	Mcl1-Noxa inh	Mcl1 Bid PPI	Mcl-1 Bim block	MCL1 BIM primary
CCOC(=O)c1cc(C#N)c(SCC(=O)O)[nH]c1=O	i	i	i	i	i	i
COC(=O)CN(C)C(=O)c1ccc(OC2CCN(S(=O)(=O)N(C)C)CC2)cc1	i	i	nt	nt	nt	i
CCSc1ccc(-c2nn(-c3ccccc3)cc2/C=C(/C#N)C(=O)NC)cc1	i	i	i	i	i	i
CCC(C)NC(=O)c1ccc(N2CC3CC(C2)c2cccc(=O)n2C3)c(NC(=O)c2ccc(Br)o2)c1 (stereo unspecified)	i	i	nt	nt	nt	i
N#C/C(=C\c1cccnc1)C(=O)Nc1ccccc1	30.7	i	i	i	i	i
C=CCNC(=O)/C(C#N)=C/c1cn(-c2ccccc2)nc1-c1ccc(OC)c([N+](=O)[O-])c1	i	i	i	58.3	i	i
Nc1ccc(Nc2nc(-c3cc4ccccc4oc3=O)cs2)cc1	i	i	58.7	i	i	i
O=C1[C@@H]2Cc3c([nH]c4ccccc34)C(c3ccc([N+](=O)[O-])cc3)N2C(=O)CN1C1CC1 (stereo partly specified)	i	i	nt	nt	nt	i
COc1ccc(COC(=O)c2cccc(S(=O)(=O)N3CCN(C(C)=O)CC3)c2)cc1	i	i	nt	nt	nt	i
COc1ccc(C(=O)/C=C/c2cc(OC)c(O)c(OC)c2)c(F)c1	i	i	55	i	i	i
Cc1ccc2c(c1)c1c(n2CC(O)Cn2nc(C)c(Br)c2C)C(=O)CCC1 (stereo unspecified)	i	i	i	i	i	i
C[C@H]1CN([C@@H](C)CO)C(=O)c2cccc(NC(=O)Nc3ccc(C(F)(F)F)cc3)c2O[C@@H]1CN(C)S(=O)(=O)c1ccc(Cl)cc1	nt	i	nt	nt	nt	nt
Cc1onc(-c2ccccc2)c1C(=O)Nc1ccc(Cl)c(S(=O)(=O)N2CCOCC2)c1	i	i	nt	nt	nt	i
Cc1nc2c(-c3ccc(Cl)cc3)cnn2c2c1CCC2	i	i	i	85	i	i
O=C1CC(=O)c2c1cccc2[N+](=O)[O-]	nt	nt	101.0	i	nt	nt
CCOC(=O)N1CC=C2C(C#N)=C(N)C(C#N)(C#N)[C@H](c3ccsc3)[C@H]2C1	40.9	i	i	i	i	i
O=C(N/N=C/c1cc2cc3c(cc2nc1Cl)OCO3)c1ccncc1	i	i	i	i	nt	i
CNC(=O)c1c(NC(=O)c2ccc(S(=O)(=O)N3CCCc4ccccc43)cc2)sc2c1CCN(C)C2	i	i	i	i	nt	i
CSc1nc(N(CCO)CCO)c2sc3nc(-c4ccco4)c4c(c3c2n1)CCC4	nt	nt	107	80	i	nt
COc1cc(/C=C2\SC(=S)N(C(C(=O)O)c3ccccc3)C2=O)ccc1O (stereo unspecified)	i	i	i	i	nt	i
Cc1cn(CC2COC(C)(C)O2)c(=O)[nH]c1=O (stereo unspecified)	i	i	73	i	i	i
COc1cc(CNc2ccc(O)cc2)cc(Br)c1OCc1ccccc1F	i	i	i	95	i	i
